# In PubChem BioAssay AID624296 (National Center for Advancing Translational Sciences (NCATS), 2012):
# The whole screen tested about 350,000 compounds, of which about 9,900 (2.8%) were called active. Another 15% or so got no clear call; they are omitted. Calls follow the shape of the dose curve; as a rule, active = well fitted activation curve with a large enough effect; inconclusive = small, poorly fitted or top-dose-only effect; inactive = no such curve, though single readings can be large or run the other way. Many of the other results were omitted from the sample, so actives are more common in it than they were.
# Assay: A quantitative high throughput screen for small molecules that induce DNA re-replication in MCF 10a normal breast cells. Also: nearly all actives have a fitted effect of over 50% in size. As to activity, positive = re-replication: % of control where 0% means no effect.
# Conditions: MCF 10A DNA re-replication, Hoechst nuclear intensity, 48 h; series mostly up to 46.1 µM; activity, positive = re-replication: at the top concentration
# Source text: H Molecular Libraries Probe Production Network [MLPCN]
# NIH Chemical Genomics Center [NCGC]
# Assay Provider: Melvin DePamphilis, NICHD, NIH
# Eukaryotic cells normally restrict genome duplication to once per cell division. When this process is aberrant, DNA re-replication occurs when cells reinitiate DNA replication before the first round of replication is complete. DNA re-replication induces the DNA damage response, arrests cell proliferation, and triggers apoptosis. The cell cycle components cyclin A, Cdt-1, Cdc6 and geminin are critical regulators of this process and their misregulation results in DNA re-replication in normal and cancer cells. To identify compounds that induce re-replication in normal cells, an image-based assay was used to measure DNA content of nuclei, as detected by the fluorescent DNA binding dye, Hoechst. Cell nuclei were imaged by a fluorescence scanning plate imager and compounds that induce DNA re-replication were identified by the increase of nuclei with elevated fluorescence intensity
# For screening, 250 cells in 5 uL/well were dispensed into black clear 1536-well plates (Aurora) using a solenoid-based dispenser. Following transfer of 23 nL compound or DMSO vehicle by a pin tool, the plates were incubated 48 hr at 37 C and 5% CO2. After addition of 1 uL/well Hoescht stain, the plates were incubated 40 min at 37 C, 5% CO2 and total intensity of fluorescent objects (nuclei) were enumerated by an Acumen Explorer Ex3 (TTP LabTech) fluorescence scanning plate imager (405 nm excitation, 500-530 nm emission).
# Keywords: NIH Roadmap, MLPCN, MLI, MLSMR, qHTS, NCGC, DNA replication, cancer
# Potency is read from the fitted curve at half-maximal effect.
SMILES,"activity, positive = re-replication",Potency
CCC(=O)OC(Cc1ccccc1)(c1ccccc1)C(C)CN(C)C (stereo unspecified),1.9% (inactive),–
CC1([N+](=O)[O-])COP(=O)(Nc2ccc(F)cc2)OC1 (stereo unspecified),0.716% (inactive),–
N#CC1=C(N)Oc2c(c(=O)oc3ccccc23)C1c1ccccc1OC(=O)c1cccs1 (stereo unspecified),–,20.6 µM (active)
Cc1cc2ccccn2c1C(C[N+](=O)[O-])c1c(F)cccc1Cl (stereo unspecified),–,3.26 µM (active)
COC1=C[C@@H]2[C@@H]3Cc4ccc(OC)c(O)c4[C@]2(CCN3C)CC1=O,-6.99% (inactive),–
C[C@@H]1C[C@@H]2O[C@H]2/C=C\C=C\C(=O)Cc2c(Cl)c(O)cc(O)c2C(=O)O1,–,9.2 µM (active)
CC(=O)C1(O)CCC2C3CCC4=C(Cl)C(=O)CCC4(C)C3CCC21C (stereo unspecified),-1.71% (inactive),–
Cc1cc(C)c2c(c1)NP(=S)(c1ccccc1)N2 (stereo unspecified),0.425% (inactive),–
C/C(CCc1c[nH]c2ccccc12)=N\O,-0.423% (inactive),–
Cc1ncc(CC(=O)n2cc(C(=O)c3cc(Cl)ccc3O)cn2)s1,–,10 µM (active)
COc1ccc2cc1Oc1ccc(cc1)C[C@H]1c3cc(c(OC)cc3CCN1C)Oc1c(O)c(OC)cc3c1[C@H](C2)N(C)CC3,–,20.6 µM (active)
C=C(C)C1(CCCC)C(=O)NC(=S)NC1=O,-1.56% (inactive),–
CNCC[C@H](Oc1ccc(C(F)(F)F)cc1)c1ccccc1,-31.5% (inactive),–
Nc1ccc(Cc2ccc(N)c(Cl)c2)cc1Cl,9.77% (inactive),–
CNC(C)[C@@H](O)c1ccccc1 (stereo partly specified),4.33% (inactive),–
c1ccc(C(CN2CCCCC2)c2ccccc2)cc1,0.205% (inactive),–
CN=C(NC#N)NCCSCc1nc[nH]c1C,–,inactive
CC[N+]1(CCOC(=O)C(O)(c2ccccc2)c2ccccc2)CCCCC1,-0.489% (inactive),–

SMILES,"activity, positive = re-replication",Potency
CC[C@]1(C(=O)OC)[C@H]2C(=O)N(Cc3ccccc3)C(=O)[C@H]2[C@H]2CN=C(SCc3ccc(C#N)cc3)N21,5.65% (inactive),–
CCNc1nc2[nH]c(=O)c3c(c2s1)OC(N)=C(C#N)C3c1cccs1 (stereo unspecified),-7.38% (inactive),–
Cc1cc(-c2ccc(N)c(C)c2)ccc1N,1.97% (inactive),–
Brc1cc(Br)c(Oc2cc(Br)c(Br)cc2Br)cc1Br,–,14.6 µM (active)
COc1cc(-n2c(=S)[nH]c3ccc(C)cc3c2=O)c(Cl)cc1Cl,–,13 µM (active)
Cc1cccc([C@H](C)c2cnc[nH]2)c1C,-1.12% (inactive),–
C=CCN1CCC23c4c5ccc(O)c4O[C@H]2C(=O)CC[C@@]3(O)C1C5 (stereo partly specified),4.94% (inactive),–
CCOC(=O)c1c(N)n(CCN2CCOCC2)c2nc3ccccc3nc12,5.89% (inactive),–
COc1c(O)ccc2c1-c1c3c(cc4c1C(C2)N(C)CC4)OCO3 (stereo unspecified),2.18% (inactive),–
C[C@]12CCCCC1=CC(=O)C1C2CC[C@@]2(C)C1C[C@@H](F)[C@@H]2O (stereo partly specified),4.37% (inactive),–
Cn1cc(C(=O)OCC(=O)N2CCCC2)c2ccccc21,-5.31% (inactive),–
O=c1c2ccccc2nc(/C=C/c2ccco2)n1-c1ccccc1O,–,23.1 µM (active)
O=C1NC(=O)C(Cc2ccccc2)C(=O)N1,7.99% (inactive),–
c1ccc2sc(SNC3CCCCC3)nc2c1,0.201% (inactive),–
Oc1ccc2c3c1OC1[C@H](O)CC[C@@]4(O)[C@@H](C2)N(CC2CC2)CC[C@]314 (stereo partly specified),–,inactive
CN1CCCC(=C(c2cccs2)c2cccs2)C1,13.4% (inactive),–
C[C@]12CCC3C(CC[C@H]4[C@H](O)[C@H](O)CC[C@]34C)C1CC[C@@H]2O (stereo partly specified),4.54% (inactive),–
N#Cc1ccc(Cn2cc(C(=O)c3ccco3)c3ccccc32)cc1,9.12% (inactive),–
